Assay results published in the supplement of paper PMC8371130.
Structures can show the parent of a compound that is named as a salt.

Tested on: HL-1
Experiment: relative cell viability (CellTiter-Glo) vs DMSO control (% of DMSO control); higher = more viable cells
Summary of the method: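 Compounds at 40, 200, 1000 or 5000 nM in 0.01% DMSO were added to HL-1 mouse atrial cardiomyocytes plated at 1000 cells per well in 384-well plates. The next day, cells were exposed to 1% O2 for 48 h and then reoxygenated for 24 h, or left in normoxia for the same time. Viability was read with CellTiter-Glo luminescence and normalised to vehicle-treated controls.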

[1] = oxygen condition: hypoxia 48 h (1% O2) + reoxygenation 24 h, 40 nM
[2] = oxygen condition: hypoxia 48 h (1% O2) + reoxygenation 24 h, 200 nM
[3] = oxygen condition: hypoxia 48 h (1% O2) + reoxygenation 24 h, 1000 nM
[4] = oxygen condition: hypoxia 48 h (1% O2) + reoxygenation 24 h, 5000 nM
[5] = oxygen condition: normoxia 72 h, 40 nM
[6] = oxygen condition: normoxia 72 h, 200 nM
[7] = oxygen condition: normoxia 72 h, 1000 nM
[8] = oxygen condition: normoxia 72 h, 5000 nM

Compound | relative cell viability [1] | relative cell viability [2] | relative cell viability [3] | relative cell viability [4] | relative cell viability [5] | relative cell viability [6] | relative cell viability [7] | relative cell viability [8]
CC[C@@H]1/C=C(\C)C[C@H](C)C[C@H](OC)[C@H]2O[C@@](O)(C(=O)C(=O)N3CCCC[C@H]3C(=O)O[C@H](/C(C)=C/[C@@H]3CC[C@H](Cl)[C@H](OC)C3)[C@H](C)[C@@H](O)CC1=O)[C@H](C)C[C@@H]2OC [Pimecrolimus] | 98.7 | 93.8 | 101 | 104 | 96.8 | 99.1 | 94.7 | 106
CCOc1nc2cccc(C(=O)O)c2n1Cc1ccc(-c2ccccc2-c2nnn[nH]2)cc1 [Candesartan] | 110 | 105 | 110 | 109 | 107 | 109 | 108 | 110
CC(=O)OCC[N+](C)(C)C [Acetylcholine chloride] | 93.2 | 99.1 | 101 | 106 | 91.7 | 101 | 104 | 106
Cc1ccc(C(=O)c2cc(O)c(O)c([N+](=O)[O-])c2)cc1 [Tolcapone] | 101 | 100 | 103 | 116 | 98.4 | 102 | 103 | 113
O=C(c1ccccc1)c1ccc2n1CCC2C(=O)O (stereo unspecified) [Ketorolac] | 104 | 105 | 104 | 109 | 102 | 98.3 | 103 | 111
Cn1nnc2c(C(N)=O)ncn2c1=O [Methazolastone] | 102 | 106 | 111 | 106 | 114 | 106 | 107 | 112
Cc1cccc(Nc2ccncc2S(=O)(=O)NC(=O)NC(C)C)c1 [Torsemide] | 103 | 102 | 107 | 106 | 106 | 112 | 112 | 105
C#C[C@]1(O)CC[C@H]2[C@@H]3CCC4=CC(=O)CC[C@@H]4[C@H]3CC[C@@]21C [norethindrone] | 97.6 | 100 | 97 | 105 | 102 | 108 | 100 | 113
CN1CC(=O)N2[C@H](c3ccc4c(c3)OCO4)c3[nH]c4ccccc4c3C[C@@H]2C1=O [Tadalafil] | 106 | 105 | 116 | 112 | 106 | 112 | 110 | 121
CCCC(CCC)C(=O)O [Divalproex sodium] | 98.3 | 109 | 102 | 111 | 99.9 | 106 | 106 | 118
CNNCc1ccc(C(=O)NC(C)C)cc1 [Procarbazine HCl] | 109 | 101 | 96.6 | 108 | 97.6 | 101 | 97.9 | 113
CCCN[C@H]1CCc2nc(N)sc2C1 [Pramipexole dihydrochloride monohydrate] | 103 | 98.2 | 99.8 | 107 | 99 | 105 | 101 | 110
O=C(O)c1cccnc1 [Niacin] | 107 | 107 | 98 | 109 | 110 | 111 | 106 | 93.9
CCCCNc1ccc(C(=O)OCCN(C)C)cc1 [Tetracaine hydrochloride] | 97.8 | 104 | 107 | 106 | 103 | 106 | 111 | 108
CCCCC1=NC2(CCCC2)C(=O)N1Cc1ccc(-c2ccccc2-c2nnn[nH]2)cc1 [Irbesartan] | 103 | 102 | 107 | 108 | 107 | 105 | 102 | 107
C[C@@H](Oc1cc(-c2cnn(C3CCNCC3)c2)cnc1N)c1c(Cl)ccc(F)c1Cl [Crizotinib] | 94.3 | 92.1 | 99.2 | 70.3 | 98.8 | 98.6 | 87.4 | 52
C[C@]12C=CC(=O)N[C@@H]1CC[C@@H]1[C@@H]2CC[C@]2(C)[C@@H](C(=O)Nc3cc(C(F)(F)F)ccc3C(F)(F)F)CC[C@@H]12 [Dutasteride] | 104 | 106 | 109 | 108 | 105 | 106 | 113 | 99.6
COc1ccccc1OCC(O)COC(N)=O (stereo unspecified) [Methocarbamol] | 104 | 107 | 108 | 119 | 101 | 112 | 106 | 114
CCOC(=O)C1=C(COCCN)NC(C)=C(C(=O)OC)C1c1ccccc1Cl (stereo unspecified) [Amlodipine besylate] | 88 | 102 | 102 | 105 | 103 | 105 | 106 | 102
CC(=O)OCC(=O)[C@H]1CC[C@H]2[C@@H]3CCC4=CC(=O)CC[C@]4(C)[C@H]3CC[C@]12C [Deoxycorticosterone acetate] | 103 | 99.4 | 101 | 108 | 95.4 | 103 | 102 | 107
CC(C)C[C@H](NC(=O)[C@H](CCc1ccccc1)NC(=O)CN1CCOCC1)C(=O)N[C@@H](Cc1ccccc1)C(=O)N[C@@H](CC(C)C)C(=O)[C@@]1(C)CO1 [Carfilzomib] | 3.62 | 3.8 | 4.12 | 3.78 | 3.3 | 4.04 | 3.72 | 3.71

Compound | relative cell viability [1] | relative cell viability [2] | relative cell viability [3] | relative cell viability [4] | relative cell viability [5] | relative cell viability [6] | relative cell viability [7] | relative cell viability [8]
Nc1ccc(/N=N/c2ccccc2)c(N)n1 [Phenazopyridine HCl] | 103 | 98.3 | 101 | 112 | 104 | 103 | 114 | 108
CN1CCOC(c2ccccc2)c2ccccc2C1 (stereo unspecified) [Nefopam HCl] | 95.1 | 74.3 | 43.9 | 93.2 | 60.3 | 45.5 | 44.4 | 68.8
NS(=O)(=O)c1cc2c(cc1C(F)(F)F)NC(Cc1ccccc1)NS2(=O)=O (stereo unspecified) [Bendroflumethiazide] | 93.6 | 98.4 | 101 | 106 | 104 | 100 | 105 | 110
O=C(c1cc(Cc2n[nH]c(=O)c3ccccc23)ccc1F)N1CCN(C(=O)C2CC2)CC1 [Olaparib] | 86.7 | 84.4 | 76.2 | 61.1 | 79 | 86.6 | 70.1 | 60
CCCCOc1cc(C(=O)NCCN(CC)CC)c2ccccc2n1 [Dibucaine HCL] | 103 | 107 | 108 | 118 | 109 | 110 | 109 | 118
CCN(Cc1ccncc1)C(=O)C(CO)c1ccccc1 (stereo unspecified) [Tropicamide] | 102 | 99.4 | 101 | 107 | 99.4 | 102 | 101 | 104
O=NN(CCCl)C(=O)NC1CCCCC1 [Lomustine] | 90.8 | 100 | 93.4 | 66.3 | 108 | 96.2 | 102 | 67
Cc1ccc(Nc2nccc(N(C)c3ccc4c(C)n(C)nc4c3)n2)cc1S(N)(=O)=O [Pazopanib HCl] | 94.1 | 106 | 105 | 109 | 103 | 113 | 104 | 109
O=C1NC(=O)C(c2ccccc2)(c2ccccc2)N1 [Phenytoin] | 98.3 | 97.9 | 98.1 | 103 | 95.4 | 61.2 | 93.3 | 99.4
Cc1cccc(Nc2ccccc2C(=O)O)c1C [Mefenamic acid] | 96.6 | 93.4 | 102 | 113 | 100 | 105 | 111 | 110
C=C(c1ccc(C(=O)O)cc1)c1cc2c(cc1C)C(C)(C)CCC2(C)C [Bexarotene] | 103 | 102 | 109 | 107 | 106 | 107 | 107 | 95.4
CN(C)CCN(Cc1cccs1)c1ccccn1 [Methapyrilene HCl] | 104 | 104 | 104 | 84.1 | 109 | 107 | 111 | 111
CCOC(=O)OC(C)OC1=C(C(=O)Nc2ccccn2)N(C)S(=O)(=O)c2ccccc21 (stereo unspecified) [Ampiroxicam] | 110 | 102 | 104 | 121 | 101 | 101 | 102 | 120
COc1ccccc1OCCNCC(O)COc1cccc2[nH]c3ccccc3c12 (stereo unspecified) [Carvedilol] | 93.5 | 110 | 107 | 108 | 104 | 105 | 107 | 107
CCOC(=O)C1=C(COCCN)NC(C)=C(C(=O)OC)C1c1ccccc1Cl (stereo unspecified) [Amlodipine] | 102 | 101 | 113 | 100 | 107 | 107 | 93.2 | 106
Cc1onc(-c2ccccc2)c1-c1ccc(S(N)(=O)=O)cc1 [Bextra] | 101 | 97.9 | 104 | 107 | 103 | 100 | 95.1 | 111
CCN(CC)C(=O)C1(c2ccccc2)CC1CN (stereo unspecified) [Milnacipran HCl] | 107 | 108 | 105 | 118 | 107 | 101 | 106 | 109
Nc1ncn([C@@H]2O[C@H](CO)[C@@H](O)[C@H]2O)c(=O)n1 [Azacitidine] | 105 | 101 | 102 | 83 | 98.6 | 103 | 90.1 | 84.5
COc1cc([C@@H]2c3cc4c(cc3[C@@H](O[C@@H]3O[C@@H]5CO[C@@H](c6cccs6)O[C@H]5[C@H](O)[C@H]3O)[C@H]3COC(=O)[C@H]23)OCO4)cc(OC)c1O [Teniposide] | 96.6 | 102 | 98.2 | 115 | 105 | 104 | 102 | 118
O=C(O)CCCN1CCC(O[C@@H](c2ccc(Cl)cc2)c2ccccn2)CC1 [Bepotastine Besilate] | 112 | 108 | 111 | 120 | 113 | 115 | 115 | 131
O=C(O)/C=C/c1ccc(Cn2ccnc2)cc1 [Ozagrel HCl] | 103 | 102 | 102 | 96.7 | 90.2 | 96.8 | 104 | 97.8
